Shown are actives, neighbours in structure and some others; about 0.68% of the full set was active somewhere.
Sa RN4220 lethal: kills Staphylococcus aureus RN4220; S. aureus RN4220 growth, OD600, 16 h; AID 1259311; 330,000 tested, 0.33% active; inhibition, % (concentration not given with the values); in the data active = inhibition above about 85%;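 note: plate controls were untreated cells for no effect and reference antibiotic for full effect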
Rv3671c inh: Rv3671c (M. tuberculosis) protease inhibition; P9WHR9; inhibition, % at 5.96 µM; 320,000 tested, 0.048% active; AID 2606; in the data active = inhibition above about 38%;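 note: extracellular domain of Rv3671c used as enzyme; 0% = enzyme with DMSO and 100% = no enzyme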
Target sequence (P9WHR9 whole entry, looked up, the tested form may be a part): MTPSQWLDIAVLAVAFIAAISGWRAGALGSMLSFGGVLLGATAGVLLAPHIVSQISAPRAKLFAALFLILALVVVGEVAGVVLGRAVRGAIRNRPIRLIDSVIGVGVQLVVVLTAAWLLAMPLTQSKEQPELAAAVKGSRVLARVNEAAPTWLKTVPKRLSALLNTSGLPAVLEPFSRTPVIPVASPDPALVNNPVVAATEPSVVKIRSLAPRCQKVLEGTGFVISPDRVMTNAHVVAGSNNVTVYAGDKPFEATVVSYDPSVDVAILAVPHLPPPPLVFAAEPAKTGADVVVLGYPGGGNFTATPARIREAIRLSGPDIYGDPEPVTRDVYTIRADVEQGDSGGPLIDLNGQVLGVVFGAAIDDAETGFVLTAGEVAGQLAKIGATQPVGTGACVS
Mtb hypoxia inh: reduces hypoxia-regulated biosensor signal in M. tuberculosis. 300,000 tested, 0.1% active. fluorescence inhibition, % (no concentration beside the values). M. tuberculosis hypoxia-regulated fluorescent reporter, fluorescence; in the data active = fluorescence inhibition mostly above about 23%, no sharp cut-off; inactive = mostly below about 17%
Sa ugtP lethal: kills S. aureus RN4220 lacking UgtP | S. aureus RN4220 ugtP deletion, OD600 growth, 16 h | growth inhibition, % (no concentration beside the values) | 330,000 tested, 0.54% active | AID 1259309; in the data active = growth inhibition above about 68%;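 note: plate controls were untreated wells for no effect and antibiotic for full effect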
Mtb UGM inh: inhibitors of M. tuberculosis UDP-galactopyranose mutase. P9WIQ1. inhibition, % at 10 µM. AID 504406. purified UGM, fluorescence polarization probe displacement. 320,000 tested, 0.06% active; in the data active = inhibition above about 10%, passing the limit was not always enough
Mtb betalactam: beta-lactam sensitization of Mtb H37Rv; 330,000 tested, 0.27% active; inhibition, % at 25 µM; M. tuberculosis H37Rv growth with meropenem, percent inhibition; call rule not given here;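 note: growth measured after seven days incubation then overnight dye step; 0% = bacteria only wells and 100% = bacteria with antibiotic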
Active calls of the source: *.

For O=S(=O)(c1ccccc1)N1CCN(c2cccc(Cl)c2)CC1 the results were Sa RN4220 lethal 10.1, Rv3671c inh 2.3, Mtb hypoxia inh 0.8, Sa ugtP lethal 38.5, Mtb UGM inh 1.4 and Mtb betalactam 1.7.
Screening CC(NC(=O)Nc1nnc(C(F)(F)F)s1)(C(F)(F)F)C(F)(F)F returned Sa RN4220 lethal 74.0, Rv3671c inh 4.5, Sa ugtP lethal 83.2*, Mtb UGM inh 1.6 and Mtb betalactam 99.9.
For N#CC(=NNc1ccc(Cl)cc1)C(=O)c1ccsc1 the results were Sa RN4220 lethal 99.7*, Mtb hypoxia inh 12.9 and Sa ugtP lethal 99.0*.
`Cc1cc(NN=Cc2c(O)ccc3ccccc23)nc(-c2ccccc2O)n1` gave Sa RN4220 lethal 99.0*, Mtb hypoxia inh 9.0 and Sa ugtP lethal 98.3*.
COc1cccc(C(=O)NC(=S)Nc2ccc(N3CCCC3)cc2)c1 was read as Sa RN4220 lethal 2.7, Rv3671c inh 12.6, Sa ugtP lethal 86.8*, Mtb UGM inh 0.9 and Mtb betalactam 22.4.
Screening O=C(Nc1cccc(NC(=O)c2cccs2)c1)c1ccc(Br)cc1 returned Rv3671c inh -20.7, Mtb UGM inh -0.1 and Mtb betalactam -20.3.
For CCOc1ccc(/C=C/C(=O)c2cc(Br)ccc(=O)c2O)cc1 the results were Sa RN4220 lethal 84.1, Rv3671c inh 14.6, Mtb hypoxia inh 15.7, Sa ugtP lethal 89.6*, Mtb UGM inh -1.9 and Mtb betalactam 34.1.
O=c1c2ccccc2nc(-c2ccccc2)n1-c1ccccc1 was read as Sa RN4220 lethal 2.5, Rv3671c inh 5.5, Mtb hypoxia inh 3.6, Sa ugtP lethal 9.7, Mtb UGM inh 2.6 and Mtb betalactam -0.4.
`Cc1cccc(OCc2n(CC(=O)OC3CC(C)CCC3C(C)C)c3ccccc3[n+]2C)c1` (stereo not given) gave Rv3671c inh 2.7, Mtb UGM inh 3.8 and Mtb betalactam 98.9.
`C#CCOCCOCCOCCNc1nc(N2CCOCC2)nc(N2CCN(C(=O)C(Cc3ccc(O)cc3)n3cc(C(N)C(C)CC)nn3)CC2)n1` (stereo not given) gave Sa RN4220 lethal 5.9, Mtb hypoxia inh 6.7 and Sa ugtP lethal 1.1.
Screening O=C(NCCc1ccccc1)c1ccc2c(=O)[nH]c3c(C(=O)NCC4CCCO4)sc(=S)n3c2c1 (stereo not given) returned Rv3671c inh -24.1, Mtb UGM inh -1.8 and Mtb betalactam 96.8.
`Clc1ccc(C(c2ccc(Cl)cc2)n2cc[n+](CC(OCc3ccc(Cl)cc3Cl)c3ccc(Cl)cc3Cl)c2)cc1` (stereo not given) gave Sa RN4220 lethal 100.4*, Rv3671c inh -1.5, Sa ugtP lethal 100.1*, Mtb UGM inh -5.7 and Mtb betalactam 100.1.
`COc1cc2[nH]c3c(N4CCN(c5ccc(Cl)cc5)CC4)ncnc3c2cc1OC` gave Sa RN4220 lethal 6.6, Rv3671c inh 37.9*, Mtb hypoxia inh -2.6, Sa ugtP lethal -4.5, Mtb UGM inh 0.8 and Mtb betalactam 3.9.
For CCOc1ccc(CCNC(=O)c2ccc(CS(=O)Cc3cccc(Cl)c3)o2)cc1 (stereo not given) the results were Sa RN4220 lethal -6.3, Rv3671c inh 1.5, Mtb hypoxia inh 2.0, Sa ugtP lethal 96.3*, Mtb UGM inh 1.1 and Mtb betalactam 0.4.
CC(C)CC(=O)NC(=S)Nc1ccc(NC(=O)c2ccco2)cc1 was read as Sa RN4220 lethal 3.7, Rv3671c inh 6.3, Sa ugtP lethal 88.9*, Mtb UGM inh 1.6 and Mtb betalactam 18.4.
Cc1ccc(C)c(N2CCN(C(=O)c3cc4ccccn4n3)CC2)c1 was read as Sa RN4220 lethal -0.9, Rv3671c inh 3.6, Mtb hypoxia inh -0.8, Sa ugtP lethal -8.7, Mtb UGM inh 26.9* and Mtb betalactam 7.3.
For O=C(Nc1cccc(O)c1)c1cccc(NC(=O)c2cccs2)c1 the results were Sa RN4220 lethal 5.0, Rv3671c inh -17.6, Mtb hypoxia inh 54.1*, Sa ugtP lethal -0.7, Mtb UGM inh -0.6 and Mtb betalactam -1.9.
For Cc1cc(CN2CCOCC2)c(O)c(C2(C)CCCCC2)c1 the results were Sa RN4220 lethal 7.0, Rv3671c inh 3.7, Sa ugtP lethal 98.8*, Mtb UGM inh -0.4 and Mtb betalactam 7.0.
COc1ccc(N2CCN(C(=O)c3ccc(CS(=O)Cc4ccc(C)cc4)o3)CC2)cc1 (stereo not given) was read as Sa RN4220 lethal -6.6, Rv3671c inh -9.7, Mtb hypoxia inh 3.4, Sa ugtP lethal 95.5*, Mtb UGM inh -5.7 and Mtb betalactam -0.7.
`O=C(O)c1cc(-c2ccc(/C=C3/SC(=S)N(Cc4ccccc4)C3=O)o2)ccc1Cl` gave Sa RN4220 lethal 96.6*, Mtb hypoxia inh 15.9 and Sa ugtP lethal 100.6*.
CN1/C(=C\C=C2/SC(=S)N(CC(=O)O)C2=O)C(C)(C)c2ccccc21 was read as Sa RN4220 lethal 0.3, Rv3671c inh inactive, Mtb hypoxia inh 62.1*, Sa ugtP lethal -5.5, Mtb UGM inh -27.0 and Mtb betalactam 24.2.
Screening Cc1ccc(/C=C2\SC(=S)N(Cc3ccccc3)C2=O)o1 returned Sa RN4220 lethal 0.9, Rv3671c inh -11.2, Mtb hypoxia inh -5.4, Sa ugtP lethal 0.2, Mtb UGM inh 2.4 and Mtb betalactam -2.1.
Screening CC1OC(=O)C(C)C1CC(O)[C@](C)(O)C1CC[C@@]2(O)C3=CC(=O)C4CC(O)C(O)C[C@]4(C)C3CC[C@]12C (stereo not given in full) returned Sa RN4220 lethal 4.2, Mtb hypoxia inh 16.3 and Sa ugtP lethal -0.1.
`CNCC(Cc1ccccc1)NCC(CC1CCCCC1)NCCCc1ccccc1` (stereo not given) gave Sa RN4220 lethal 84.5* and Sa ugtP lethal 81.5.
Screening CCOC(=O)C1=C(C)N=c2sc(=Cc3cccc([N+](=O)[O-])c3O)c(=O)n2C1c1ccc(OC)cc1OC (stereo not given) returned Sa RN4220 lethal -14.3, Mtb hypoxia inh 40.6* and Sa ugtP lethal 39.8.
Screening Nc1ccc(S(=O)(=O)Nc2nc3ccccc3o2)cc1 returned Sa RN4220 lethal -0.9, Rv3671c inh 6.8, Mtb hypoxia inh 74.6*, Sa ugtP lethal 15.9, Mtb UGM inh 3.8 and Mtb betalactam 52.1.
For O=c1oc(-c2cccnc2)nc2ccccc12 the results were Sa RN4220 lethal 0.0, Rv3671c inh 2.2, Sa ugtP lethal -9.6, Mtb UGM inh 1.8 and Mtb betalactam -4.1.
For COc1ccc2c(c1)C1C(CO2)C(c2ccccc2)[C@]2(C)C(=O)N(CC3CCCO3)CC(=O)N12 (stereo not given in full) the results were Sa RN4220 lethal 8.6, Mtb hypoxia inh 16.7 and Sa ugtP lethal 10.1.
`Nc1ncc(S(=O)(=O)c2ccc([N+](=O)[O-])cc2)s1` gave Sa RN4220 lethal 97.6*, Mtb hypoxia inh -0.9 and Sa ugtP lethal 96.3*.
Screening CNCC(CC1CCCCC1)NCC(Cc1ccccc1)NCCC12CC3CC(CC(C3)C1)C2 (stereo not given) returned Sa RN4220 lethal 100.4* and Sa ugtP lethal 100.7*.
